HP1b chromo inh: inhibitors of HP1-beta chromodomain binding to methylated histone tails | AlphaScreen HP1-beta / biotin-H3K9me3 peptide binding | Potency, µM (highest dose often 114 µM), most hits filed as inhibitors | P83916 | 390,000 tested, 0.56% active; further: nearly all actives have a fitted effect of over 70% in size
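HP1-beta protein (50 nM final) preincubated 30 min at room temperature with biotinylated H3(1-18)K9me3 peptide (50 nM) in PBS pH 7.4, 0.01% Tween-20, then compound added for 30 min. AlphaScreen streptavidin donor/nickel chelate acceptor beads (10 ug/mL final), 30 min dark, luminescence read.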
JMJD2A Tudor inh: inhibitors of human JMJD2A Tudor domain. AlphaScreen JMJD2A-Tudor / H3K4me3 peptide binding. Potency, µM (series often up to 114 µM), actives largely listed as inhibitors. 390,000 tested, 4.4% active. AID 504339; further: nearly all actives have a fitted effect of over 50% in size
BAZ2B block: BAZ2B (human) inhibition; Potency, µM (top dose mostly 114 µM), actives largely listed as inhibitors; Q9UIF8; AlphaScreen BAZ2B-H3K14Ac peptide displacement; 360,000 tested, 4.4% active; further: nearly all actives have a fitted effect of over 60% in size
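Compounds, titrated to a top concentration of 110 uM, were incubated 30 min at room temperature with preformed BAZ2B/acetyl-K14 H3 peptide complex (50 nM each). Proximity signal was measured by AlphaScreen after 20 min with beads.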
PLK1 PBD block: inhibitors of human PLK1 polo-box domain binding. P53350. Plk1 PBD binding of FITC phosphopeptide, fluorescence polarization. Potency, µM, usual class: inhibitors. 360,000 tested, 2.8% active; further: series mostly up to about 57 µM; nearly all actives have a fitted effect of over 65% in size
Sfp PPTase inh: inhibitors of Bacillus subtilis Sfp phosphopantetheinyl transferase; Q9F4F7; Biochemical Sfp PPTase activity, qHTS; Potency, µM, actives largely listed as inhibitors; 310,000 tested, 3.5% active; AID 1490;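 further: the enzyme is Sfp with the accession as filed and its product quenches rhodamine fluorescence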
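Fluorescence-quenching assay with 15 nM Sfp, 5 uM rhodamine-CoA and 12.5 uM BHQ-2-labelled ybbR peptide in pH 7.6 Hepes/MgCl2 buffer. Enzyme was pre-incubated with compound for 15 min at room temperature. Rate was taken from the 30-min fluorescence change (525/598 nm).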
G9a block: G9a (human) methyltransferase inhibition; G9a H3K9 monomethylation, AlphaScreen, 2 h; Potency, µM (highest dose often 102 µM), hits mostly inhibitors; 350,000 tested, 8.8% active; further: nearly all actives have a fitted effect of over 75% in size
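Using a bead-based AlphaScreen, monomethylated H3K9 product from 2 h room-temperature reactions (G9a 20 nM, peptide 500 nM, SAM 20 uM) was detected with 0.5 ug/mL rabbit anti-H3K9me1 antibody.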
Large screens that a line does not name were inactive; ! = not active in a repeat. In the library only some 12% were active in any assay of this set; here they are far more common. The call rests on the fitted dose curve; in most records, active means well fitted curve in the direction sought with a large enough effect; inconclusive means small, poorly fitted or top-dose-only effect, or another doubt; inactive means no such curve, though single readings can be large; an effect the other way counts as inactive or inconclusive.

O=C1NC(=S)NC(=O)C1c1ccccc1	HP1b chromo inh inconclusive, JMJD2A Tudor inh 50.1µM, PLK1 PBD block 23.8µM (no result: BAZ2B block, Sfp PPTase inh, G9a block)
O=C1/C(=C/c2ccc([N+](=O)[O-])cc2)N2CCC1CC2	BAZ2B block inconclusive, G9a block 11.2µM
Cn1c(O)c(C(=Nc2ccccc2)SCc2ccc(Cl)cc2)c(=O)n(C)c1=O	JMJD2A Tudor inh inconclusive, BAZ2B block inconclusive, PLK1 PBD block 27µM, Sfp PPTase inh 45µM, G9a block inconclusive
CCOC(=O)c1cnc(N2CC2)nc1N	none (no result: BAZ2B block, Sfp PPTase inh, G9a block)
O=S1(=O)CCN(CCc2c[nH]c3ccccc23)CC1	none
O=C(Nc1ccc(OC(F)(F)F)cc1)Oc1ccccc1N1CCCCC1	none (no result: G9a block)
[O-]/[N+](=C/c1cccnc1)c1ccc(Br)cc1	BAZ2B block inconclusive, PLK1 PBD block 11µM, Sfp PPTase inh 13µM, G9a block inconclusive
CCn1c(N)c(C(=O)NC)sc1=S	JMJD2A Tudor inh 56.2µM, BAZ2B block inconclusive, PLK1 PBD block 2.67µM, Sfp PPTase inh 2.24µM, G9a block inconclusive
c1ccc2sc(C3(N4CCCCC4)CCCCC3)cc2c1	G9a block 8.91µM! (no result: HP1b chromo inh, JMJD2A Tudor inh, BAZ2B block, PLK1 PBD block)
O=c1[nH]c(=S)[nH]c(O)c1N=Nc1cccc(S(=O)(=O)N2CCOCC2)c1	G9a block 50µM
O=c1c2ccccc2nc(CN2CCCCCC2)n1-c1ccc(F)cc1	G9a block 28.2µM
O=C(OCC(=O)c1ccc([N+](=O)[O-])cc1)/C(=C/c1ccc(Cl)cc1)NC(=O)c1ccccc1	Sfp PPTase inh inconclusive, G9a block 7.9µM
COc1cc(CNCCc2c[nH]c3ccccc23)cc(OC)c1OC	none (no result: HP1b chromo inh, JMJD2A Tudor inh, BAZ2B block, Sfp PPTase inh, G9a block)
O=c1[nH]c(O)c(N=Nc2ccc3c(c2)OCCO3)c(=O)[nH]1	JMJD2A Tudor inh inconclusive, BAZ2B block inconclusive, G9a block 50µM
Cn1c(=O)oc2cc(S(=O)(=O)N3CCCC(C(=O)NCc4ccccc4Cl)C3)ccc21 (configuration not stated)	none (no result: PLK1 PBD block, Sfp PPTase inh)
NC[C@H](CP(=O)(O)O)c1ccc(Cl)cc1	none (no result: HP1b chromo inh, JMJD2A Tudor inh, BAZ2B block, PLK1 PBD block, G9a block)
O=c1[nH]c(O)c(C=Nc2ccccc2Oc2ccccc2)c(=O)[nH]1	JMJD2A Tudor inh inconclusive
CN1C(=O)C(Cc2ccc(OCc3ccccc3)cc2)C(=O)N(C)C1=O	G9a block 79.4µM
COc1cccc(N=Nc2c(O)[nH]c(=S)[nH]c2=O)c1	G9a block 50µM
CC1(C)CC(=O)C2=C(C1)OC(N)=C([N+](=O)[O-])C2c1ccc(C#N)s1 (configuration not stated)	BAZ2B block inconclusive, PLK1 PBD block inconclusive, Sfp PPTase inh 35µM
COC(=O)c1c(Sc2ccccc2)c2ccccc2n1C	none
CN1C[C@@H](CS(=O)(=O)N(C)C)C[C@@H]2c3cccc4c3c(cn4C)C[C@H]21	none (no result: HP1b chromo inh, JMJD2A Tudor inh, BAZ2B block, PLK1 PBD block, Sfp PPTase inh)
Cc1ccc(-n2c(/C=C\c3ccc(F)c(F)c3)nc3ccccc3c2=O)c(C)c1	none (no result: PLK1 PBD block, Sfp PPTase inh)
Nc1ccc2ccc3cccc[n+]3c2c1	PLK1 PBD block 0.67µM, G9a block 35µM
COc1ccc(-c2ccc(OC)c(OC)c2OC)cc1	none (no result: BAZ2B block, Sfp PPTase inh, G9a block)
N#CC1=C(N)Oc2n[nH]c(-c3ccccc3)c2C1c1cccc(OC(=O)N2CCOCC2)c1 (configuration not stated)	G9a block inconclusive
CNCCc1c[nH]c2ccccc12	G9a block 28µM
Cc1[nH]c(=O)n(C(C)(C)C)c(=O)c1Cl	none (no result: HP1b chromo inh, JMJD2A Tudor inh, BAZ2B block, PLK1 PBD block, G9a block)
COc1cc(C2c3cc4c(c(O)c3CC3COC(=O)C32)OCO4)cc(OC)c1O (configuration not stated)	none (no result: BAZ2B block, PLK1 PBD block, Sfp PPTase inh, G9a block)
CCN(CC)C(=O)Cn1cc(C=C2C(=O)N(C)C(=O)N(C)C2=O)c2ccccc21	PLK1 PBD block 30µM
C/C(Cl)=C/CC1(CN2CCCC2=O)C(=O)NC(=O)NC1=O	G9a block inconclusive
O=Cc1ccco1	none (no result: HP1b chromo inh, JMJD2A Tudor inh, BAZ2B block, PLK1 PBD block)
C[C@H](CCC(=O)O)C[C@H](C)C[C@H](C)C(=O)/C=C(\O)[C@H](C)C[C@H](C)C/C=C/[C@@H](C)[C@@H](O)[C@@H](C)[C@@H](O)C[C@@H]1CC[C@@](C)([C@H]2CC[C@@](C)([C@@H](C)O)O2)O1	none (no result: HP1b chromo inh, JMJD2A Tudor inh, BAZ2B block, PLK1 PBD block)
C[N+](C)(C)CC#CCN1CCCC1=O	JMJD2A Tudor inh inconclusive, G9a block 0.63µM (no result: BAZ2B block)
Cc1nn(C)c(C)c1-c1cccc2c1CCC(N(C)C)C2 (configuration not stated)	none (no result: HP1b chromo inh, JMJD2A Tudor inh, BAZ2B block, PLK1 PBD block)
CC1=CC(=C2C(=O)NC(=S)NC2=O)C=C(C(F)(F)F)N1Cc1ccccc1	G9a block 79µM
Brc1nc(-c2ccccc2)nc(-c2ccccc2)c1Br	none (no result: BAZ2B block, Sfp PPTase inh, G9a block)
ClC1=C(Cl)C2(Cl)C(CBr)CC1(Cl)C2(Cl)Cl (configuration not stated)	none (no result: HP1b chromo inh, JMJD2A Tudor inh, BAZ2B block, PLK1 PBD block)
O=c1n(Cl)c(=O)n(Cl)c(=O)n1Cl	G9a block 13µM (no result: HP1b chromo inh, JMJD2A Tudor inh, BAZ2B block, PLK1 PBD block)
CCCCn1c(C)c(C(=O)OCC)c2c(CN3CCCC3)c(O)ccc21	G9a block 40µM
CC1(C)[C@@H](C=C(Cl)Cl)[C@@H]1C(=O)OCc1c(F)c(F)cc(F)c1F	none (no result: HP1b chromo inh, JMJD2A Tudor inh, BAZ2B block, PLK1 PBD block)
CN1CCc2cc(O)cc3c2[C@H]1Cc1ccc(O)c(O)c1-3	HP1b chromo inh inconclusive, JMJD2A Tudor inh 7.9µM, G9a block 1.7µM (no result: BAZ2B block, Sfp PPTase inh)
Cc1cccc(-n2c(/C=C/c3ccccc3O)nc3ccccc3c2=O)c1	none (no result: PLK1 PBD block, Sfp PPTase inh)
CCCN1CCc2cccc3c2C1Cc1ccc(O)c(O)c1-3 (configuration not stated)	Sfp PPTase inh 56µM, G9a block 1µM (no result: HP1b chromo inh, JMJD2A Tudor inh, BAZ2B block, PLK1 PBD block)
CCN(CC)C(=O)c1ccc(NC(=O)CSc2nnnn2-c2cc(OC)ccc2OC)cc1	none
CN1C(=O)C(Cc2cccc3ccccc23)C(=O)N(C)C1=O	PLK1 PBD block 21.2µM, G9a block inconclusive
COc1cc(C2c3cc4c(cc3CC3COC(=O)C32)OCO4)cc(OC)c1O (configuration not stated)	JMJD2A Tudor inh 89µM (no result: BAZ2B block, Sfp PPTase inh, G9a block)
CCOC(=O)C1CCCN(Cc2ccc(-c3ccccc3)cc2)C1 (configuration not stated)	JMJD2A Tudor inh 28µM, BAZ2B block inconclusive, Sfp PPTase inh inconclusive (no result: G9a block)
CNC(=S)N(C)CCc1cc2c(c(OC)c1/C=C1/C(=O)NC(=O)N(C)C1=O)OCO2	PLK1 PBD block inconclusive
CCN1C(=O)NC(=O)/C(=C\c2cn(CC(=O)N3CCCC3)c3ccccc23)C1=O	PLK1 PBD block inconclusive, Sfp PPTase inh 56.2µM
[O]=[Sb]([OH])([OH])[c]1ccccc1	none (no result: BAZ2B block, PLK1 PBD block, Sfp PPTase inh, G9a block)
O=C(NCCc1ccc(Cl)cc1)C(=O)NCC(c1cccs1)S(=O)(=O)c1cccs1 (configuration not stated)	none (no result: PLK1 PBD block, Sfp PPTase inh)
O=c1[nH]c(=S)[nH]c(O)c1N=Nc1ccc2c(c1)OCCO2	Sfp PPTase inh inconclusive, G9a block inconclusive
O=C(/C=C\c1ccc(Cl)cc1)N[C@@]12CCC(=O)[C@@H]3Oc4c(O)ccc5c4[C@@]31CCN(CC1CC1)[C@@H]2C5	none (no result: HP1b chromo inh, JMJD2A Tudor inh, BAZ2B block, PLK1 PBD block, G9a block)
